FLuc inh: Firefly luciferase inhibition profiling of diverse chemical library using quantitative high-throughput screening; purified P. pyralis luciferase, luminescence, biochemical; Potency, µM (series often up to 115 µM), hits mostly inhibitors; Luciferin 4-monooxygenase (Photinus pyralis), P08659; 76,000 compounds, 2.5% hits; further: nearly all actives have a fitted effect of over 65% in size
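Purified 10nM P. pyralis luciferase with 10uM D-luciferin and 10uM ATP in 50mM Tris acetate pH 7.5, 10mM Mg acetate, 0.01% Tween-20, 0.05% BSA. qHTS titration; luminescence read by CCD imager.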
HEK293 tox: Cytotoxic Profiling in HEK 293 Cell Line of Diverse Libraries Using Quantitative High-Throughput Screening | HEK 293 viability, ATP luminescence (CellTiter-Glo), 48-72 h | Potency, µM (series often up to 115 µM), for inactives: top-dose activity change, negative = cytotoxicity, usual class: inhibitors | 94,000 compounds, 6.6% hits | AID 1345083, 2018; further: nearly all actives have a fitted effect of over 60% in size
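HEK 293 cells at 250 cells/well were exposed to compounds by pintool transfer for 48 or 72 hr at 37 degree Celsius, 5% CO2. Viability was read as ATP-coupled luminescence with CellTiter-Glo after 10 min at room temperature.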
3T3 cytotox: Cytotoxic Profiling in NIH 3T3 Cell Line of Diverse Libraries Using Quantitative High-Throughput Screening | NIH 3T3 viability, CellTiter-Glo ATP luminescence, 48-72 h | AID 1345082, 2018 | Potency, µM (top dose mostly 96.7 µM), without a hit: top-dose activity change, negative = cytotoxicity, hits mostly inhibitors | 94,000 compounds, 4.3% hits; further: nearly all actives have a fitted effect of over 55% in size
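Cells were seeded at 400 per well, treated with pin-transferred compound, and kept 48 or 72 hr at 37 °C before CellTiter-Glo addition and luminescence imaging of cellular ATP.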
hNpr1 antagonist: Natriuretic polypeptide receptor (hNpr1) antagonism - Primary qHTS. Atrial natriuretic peptide receptor 1 (Homo sapiens), P16066. HEK293 hNpr1 GloSensor cGMP, ANP-stimulated luminescence. Potency, µM (top dose mostly 46.3 µM), for inactives: at the highest dose activity change, negative = inhibition, most hits filed as inhibitors. 76,000 compounds, 1.6% hits; calls by dose curve; further: nearly all actives have a fitted effect of over 60% in size
Target sequence (P16066 whole entry, looked up): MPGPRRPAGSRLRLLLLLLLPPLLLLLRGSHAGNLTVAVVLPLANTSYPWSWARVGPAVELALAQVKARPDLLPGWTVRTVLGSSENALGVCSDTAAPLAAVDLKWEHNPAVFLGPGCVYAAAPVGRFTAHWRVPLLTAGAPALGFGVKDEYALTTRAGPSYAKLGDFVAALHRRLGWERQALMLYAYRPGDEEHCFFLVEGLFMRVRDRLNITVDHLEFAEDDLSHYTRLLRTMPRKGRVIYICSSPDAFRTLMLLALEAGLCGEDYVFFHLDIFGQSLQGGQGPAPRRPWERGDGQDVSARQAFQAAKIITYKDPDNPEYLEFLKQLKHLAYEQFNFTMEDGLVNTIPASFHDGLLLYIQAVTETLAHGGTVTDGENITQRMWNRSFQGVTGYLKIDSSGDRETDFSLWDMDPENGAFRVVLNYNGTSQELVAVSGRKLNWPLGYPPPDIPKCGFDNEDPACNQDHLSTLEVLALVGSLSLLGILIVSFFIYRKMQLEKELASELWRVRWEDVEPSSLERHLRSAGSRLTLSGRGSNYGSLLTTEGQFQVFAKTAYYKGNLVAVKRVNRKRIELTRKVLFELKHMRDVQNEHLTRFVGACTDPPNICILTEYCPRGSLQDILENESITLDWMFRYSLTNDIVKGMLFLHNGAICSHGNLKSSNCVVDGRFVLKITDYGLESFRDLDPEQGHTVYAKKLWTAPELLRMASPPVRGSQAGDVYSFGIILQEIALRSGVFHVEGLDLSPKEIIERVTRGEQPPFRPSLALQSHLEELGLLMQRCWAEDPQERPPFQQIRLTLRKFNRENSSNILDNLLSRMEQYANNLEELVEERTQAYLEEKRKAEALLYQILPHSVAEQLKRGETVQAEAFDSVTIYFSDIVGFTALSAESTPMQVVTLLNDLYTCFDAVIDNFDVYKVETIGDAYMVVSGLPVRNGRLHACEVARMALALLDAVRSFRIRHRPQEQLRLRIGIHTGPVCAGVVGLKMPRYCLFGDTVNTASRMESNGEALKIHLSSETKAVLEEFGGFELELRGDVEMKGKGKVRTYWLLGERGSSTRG
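HEK293 cells stably expressing human Npr1 and cGMP GloSensor pGS-40F, loaded 2 h with 2% GloSensor reagent, given compound 30 min at room temperature. Luminescence read before and 20 min after 0.1 nM hNppA.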
* hit, by the source's call; i = inactive; u = inconclusive; x = not tested or not shown; ! = a repeat was not active; [ ] = dose if it differs, or a comment. A selection: hits, their analogues and other compounds. The true share with any hit is near 11%. Unless noted, the call rests on the fitted dose curve; in most records, active means well fitted curve in the direction sought with a large enough effect; inconclusive means small, poorly fitted or top-dose-only effect, or another doubt; inactive means no such curve, though single readings can be large; an effect the other way counts as inactive or inconclusive. On the % scale 0 is the no-effect control and ±100 the full control effect; potency means the concentration at half of the fitted maximal effect.

SMILES | FLuc inh | HEK293 tox | 3T3 cytotox | hNpr1 antagonist
CC1CCCN(C(=O)CN2CCCc3nc(-c4ccccc4)ncc3C2=O)C1 (stereo not drawn) | i | 79µM* | -19% | -14%
COc1cccc(C(=O)N2CCOc3ccc(CN4CCc5ccccc5C4)cc3C2)c1 | i | 45µM* | u | -4%
CCOc1ccccc1CN1CCO[C@@H](COC)[C@@H]1c1ccccc1 | x | 40µM* | -27% | x
Cc1ccc(-c2cccc(CN3CCCC3C(=O)NCc3cccc(Cl)c3)c2)cc1Cl (stereo not drawn) | x | 40µM* | 35µM* | x
CCOc1ccc(C(=O)N2CC(COC)C3(CCOCC3)C2)cc1 (stereo not drawn) | i | -16% | 0% | 1%
COc1ccc(C(=O)N2CC[C@@H](n3c(=O)n(C)c4cccnc43)C2)c(OC)c1 | x | -13% | -33% | x
COc1cccc(-c2cc(C3CCN(C(=O)Nc4cccc(C)c4)CC3)[nH]n2)c1 | u | u | u | -23%
Cc1ccc(Nc2ccnc(N3CCCC3C(=O)N3CCC(c4ccccc4)CC3)n2)cc1 (stereo not drawn) | x | 32µM* | 32µM* | x
O=C(NCC(F)(F)F)C1CCN(C(=O)c2ccc(-c3cncnc3)cc2)CC1 | x | 5% | -28% | x
O=C(NCc1ccc(F)cc1)C1CCc2nnc(C3CCN(C(=O)c4cccnc4)CC3)n21 (stereo not drawn) | x | i | i | x
O=C(Cc1cccc(O)c1)N1CC(CNc2ccccc2)C2(C1)CN(c1ccccc1)C2 (stereo not drawn) | i | 32µM* | 22µM* | -18%[70.6 µM]
COc1cccc(-c2cc3c(=O)n(CCNC(=O)c4nn(C)c5ccccc45)ccn3n2)c1 | u | u | u | -21%
O=[S+]([O-])(c1cccc(C(F)(F)F)c1)N1CCCN(c2ccnc3ccnn23)CC1 | x | 45µM* | u | x
COc1ccc(C(=O)Nc2ccc3c(c2)CN(C(C)c2ccc(F)cc2)C(=O)CO3)cc1OC (stereo not drawn) | i | u | u | -16%
C1CC(Cc2noc(C3CCOCC3)n2)CN1 (stereo not drawn) | i | 79µM* | u | 4%
OCC1CN(C2CCC2)CC12CCN(C1CCC1)CC2 (stereo not drawn) | i | -11% | -6% | 6%
COc1ccc(F)cc1-c1ccc(CN2CCC(NC(=O)c3ccc(Cl)cc3)C2)cc1 (stereo not drawn) | x | u | 14µM* | x
CCOc1ccc(-c2cc3c(=O)n(CCNC(=O)c4ccccc4OC)ccn3n2)cc1 | 16µM* | u | i | -24%
COC(=O)c1ccc2nc(C[C@@H]3C[C@@H](C(C)C)[C@H](CNCc4ccccc4F)C=C3C)[nH]c2c1 | i | u | 22µM* | 4%
COc1cccc(S(=O)(=O)N2CCC3(CC2)C(OC)CN3c2cccc(F)c2)c1 (stereo not drawn) | i | -13% | -12% | -2%
COC(=O)C1=C(C)N=C2SC=C(CC(=O)N3CCCC3)N2C1c1ccccc1Cl (stereo not drawn) | i | u | -10% | -19%
CC(C)NC(=O)Cn1ccn2nc(-c3ccc(F)cc3)c(CO)c2c1=O | i | -6% | -10% | 5%
Cc1ccccc1-c1[nH]nc2ncc(-c3cccc(O)c3)nc12 | i | u | u | -19%[70.6 µM]
Cn1nc(C2CCN(S(=O)(=O)c3cccs3)CC2)n(CCc2ccccc2)c1=O | i | u | u | -12%
COCCNc1cc(-c2ccc(Cl)cc2)nc2c(C)noc12 | i | u | u | 0%[70.6 µM]
SMILES | FLuc inh | HEK293 tox | 3T3 cytotox | hNpr1 antagonist
O=C([C@H]1C[C@H](Oc2ccccc2)CN1C(=O)Nc1ccccc1)N1CCOCC1 | i | -7% | -19% | 1%
Fc1cccc(-n2nc(C3CCOC3)nc2CC2CC2)c1 (stereo not drawn) | i | -24% | -11% | 5%
COc1ccc(-n2cc(CN3CCC(O)CC3)c(-c3cccc(F)c3)n2)cc1 | 40µM* | u | 79µM* | -1%
Cc1cc(F)cc(CN2CCOc3cc([S+](=O)([O-])N(C)C)ccc3C2)c1 | i | 79µM* | 40µM* | -25%[70.6 µM]
O=C(c1n[nH]c2c1CCCC2)N1CCC2(CC1)N=C(c1ccccc1)NO2 | 28µM* | u | -16% | -24%
COc1ccc(C(=O)N2CCOCC3(CN(Cc4cc(F)ccc4F)C3)C2)cc1OC | i | 112µM* | u | 9%[70.6 µM]
O=C(C1CC1)N1CCC2(COc3ncccc3[S+](=O)([O-])N2)C1 (stereo not drawn) | x | 2% | -5% | x
CCC1(CC)CC1C(=O)N1CCc2onc(-c3cccc(F)c3)c2C1 (stereo not drawn) | i | 45µM* | u | -26%
O=C1[C@@H]2C[C@@H](O)CN2C2(CN(Cc3cccs3)C2)C(=O)N1Cc1ccccc1F | i | -6%[172 µM] | -18%[174 µM] | -2%[70.6 µM]
O=C1Cc2c(-c3ccccc3Cl)n[nH]c2CN1Cc1ccccc1F | i | u | u | -7%[70.6 µM]
OC[C@@H]1CN(Cc2cccc(F)c2)C[C@H]1c1nc(-c2ccncc2)no1 | i | 45µM* | -17% | -23%
COC(=O)CNC(=O)c1nc2cccnc2n(CCc2ccccc2)c1=O | x | -10% | -17% | x
CSc1cccc(NC(=O)Cn2c(-c3ccc(Cl)cc3)nc(C)c(CCO)c2=O)c1 | i | 32µM* | -13% | -7%
Cc1ccccc1C(=O)N1CCC(n2cc(-c3nc(-c4ccccc4)no3)nn2)C1 (stereo not drawn) | u | u | u | 7.9µM*
COc1ccccc1OC1CCN(Cc2cc3n(n2)CCNC3)CC1 | i | -8% | -6% | 2%
COc1cccc(-c2ccc(CN3CC4CCC(C3)N4c3ccc(C(F)(F)F)cc3)cc2)c1 | i | -12% | -2% | 13%
COc1ccc(NC(=O)c2cc(-c3ccc[nH]3)n[nH]2)cc1 | 13µM* | -3% | -4% | -5%
Cc1nn2c(c1-c1ccccc1Oc1ccccc1)N(C(=O)Cc1ccccc1)CCC2 | i | 79µM* | u | u
Cc1ccccc1C(=O)NC1CCN(c2cc(-c3ccc(Cl)cc3)[nH]n2)C1 (stereo not drawn) | i | u | 40µM* | -14%
COCCc1nncn1C1CCN(C(=O)c2ccc(C)c(C)c2)CC1 | i | 2% | 4% | -1%
CN1CCOc2c(C(=O)NCc3cccnc3)cc(-c3ccccc3F)cc21 | i | 100µM* | u | 3%[70.6 µM]
Cn1ccc2c(C(=O)NCCc3cnc[nH]3)nc(-c3cccc(C(F)(F)F)c3)cc21 | i | 40µM* | 35µM* | -6%[70.6 µM]
O=C(NCCN1CCNC1=O)c1cnc2n1CCN(Cc1cccnc1)CC2 | i | u | i | 5%[70.6 µM]
Cc1nn(-c2ccccc2)c2c1C(C)N(C1CCN(C(=O)c3ccc(F)cc3)CC1)C2=O (stereo not drawn) | x | u | 35µM*! | x

Compound activity deposited in PubChem BioAssay by National Center for Advancing Translational Sciences (NCATS).
